Measured values reported in the supplement of paper PMC10849652.
Targets with a hit are over-represented here; the source holds about 7,900 in all. About 0.6% of all pairs of compound and target were hits. Values without a mark were called inactive.

Assays:
Assay in all cases: log2 fold change, soluble protein after heating vs DMSO (PISA); higher = thermal stabilisation; K562 cells, 10 uM, 30 min; active = over 0.2 and 3.5 SD of the protein, either way, in both replicates (recomputed)
[1] = compound: CC1=C(C=C(C=C1)NC(=O)C2=CC(=CC=C2)C(C)(C)C#N)NC3=CC4=C(C=C3)N=CN(C4=O)C
Method in brief: (§1)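 Soluble protein was defined as the supernatant after 21,000xg for 90 min. It came from K562 cells at 2×10^6 cells/mL given 10 μM compound for 30 min, heated in aliquots for 3 min across 48°C-58°C, pooled, and extracted in PBS with 0.5% NP-40 at 4°C, and was quantified by TMTpro 16plex LC-MS/MS with equalised channel sums. Thermal stability against control samples, from duplicates, is reported as log2 fold change.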

[2] = compound: CC1=C(C=C(C=C1)NC(=O)C2=CC(=CC=C2)N(C)C)NC(=O)C3=CC=C(C=C3)O
Method in brief: as §1

[3] = compound: CC1=CC=C(C=C1)SC2=C3C=C(SC3=CN=C2)C(=O)N
Method in brief: as §1

[4] = compound: CC1=NC(=CC=C1)C2=C(N=C(N2)C(C)(C)C)C3=CC4=NC=CN=C4C=C3
Method in brief: as §1

Nexturastat A = compound: CCCCN(Cc1ccc(C(=O)NO)cc1)C(=O)Nc1ccccc1 [Nexturastat A]
Method in brief: as §1

vemurafenib = compound: CCCS(=O)(=O)Nc1ccc(F)c(C(=O)c2c[nH]c3ncc(-c4ccc(Cl)cc4)cc23)c1F [vemurafenib]
Method in brief: as §1

[5] = compound: CCCS(=O)(=O)Nc1ccc(F)c(C(=O)c2c[nH]c3ncc(Cl)cc23)c1F
Method in brief: as §1

[6] = compound: CC[C@@H]1C(=O)N(C)c2cnc(Nc3ccc(C(=O)NC4CCN(C)CC4)cc3OC)nc2N1C1CCCC1
Method in brief: as §1

volasertib = compound: CC[C@@H]1C(=O)N(C)c2cnc(Nc3ccc(C(=O)N[C@H]4CC[C@H](N5CCN(CC6CC6)CC5)CC4)cc3OC)nc2N1C(C)C [volasertib]
Method in brief: as §1

[7] = compound: CC[C@H](C)N1C=C(C2=C(C=C(C=C21)C3=CN=C(C=C3)N4CCNCC4)C(=O)NCC5=C(C=C(NC5=O)C)C)C
Method in brief: as §1

epoxomicin = compound: CC[C@H](C)[C@@H](C(=O)N[C@@H]([C@@H](C)O)C(=O)N[C@@H](CC(C)C)C(=O)[C@]1(CO1)C)NC(=O)[C@H]([C@@H](C)CC)N(C)C(=O)C [epoxomicin]
Method in brief: as §1

[8] = compound: CCn1cc(-c2ccnc3[nH]c(-c4cccc(CN(C)C)c4)cc23)c(-c2ccc(NC(=O)N(C)C)cc2)n1
Method in brief: as §1

[9] = compound: CN(C)CC(=O)Nc1ccc2[nH]c(=O)c3ccccc3c2c1
Method in brief: as §1

[10] = compound: CN1C2=C(C3=C1C(=O)N(N=C3)CC4=CC(=CC=C4)N)SC(=C2)S(=O)C
Method in brief: as §1

[11] = compound: CN1CCC(CNc2ccc3ncc(-c4cccc(OC(F)(F)F)c4)n3n2)CC1
Method in brief: as §1

[12] = compound: CCCc1cc(C)[nH]c(=O)c1CNC(=O)c1cc(-c2ccnc(N3CCN(C)CC3)c2)cc2c1cnn2C(C)C
Method in brief: as §1

givinostat = compound: CCN(CC)Cc1ccc2cc(COC(=O)Nc3ccc(C(=O)NO)cc3)ccc2c1 [givinostat]
Method in brief: as §1

[13] = compound: CCn1c(C(=O)N(C2CC2)C2CC2)cc2c3c(ncn3C)c(Nc3cc(C)n(C)n3)nc21
Method in brief: as §1

barasertib = compound: CCN(CCCOc1ccc2c(Nc3cc(CC(=O)Nc4cccc(F)c4)[nH]n3)ncnc2c1)CCOP(=O)(O)O [barasertib]
Method in brief: as §1

rosiglitazone = compound: CN(CCOC1=CC=C(C=C1)C[C@H]2C(=O)NC(=O)S2)C3=CC=CC=N3 (racemic) [rosiglitazone]
Method in brief: as §1

CASP9 (UniProt P55211)
Chain of UniProt P55211 (P55211 whole entry, looked up): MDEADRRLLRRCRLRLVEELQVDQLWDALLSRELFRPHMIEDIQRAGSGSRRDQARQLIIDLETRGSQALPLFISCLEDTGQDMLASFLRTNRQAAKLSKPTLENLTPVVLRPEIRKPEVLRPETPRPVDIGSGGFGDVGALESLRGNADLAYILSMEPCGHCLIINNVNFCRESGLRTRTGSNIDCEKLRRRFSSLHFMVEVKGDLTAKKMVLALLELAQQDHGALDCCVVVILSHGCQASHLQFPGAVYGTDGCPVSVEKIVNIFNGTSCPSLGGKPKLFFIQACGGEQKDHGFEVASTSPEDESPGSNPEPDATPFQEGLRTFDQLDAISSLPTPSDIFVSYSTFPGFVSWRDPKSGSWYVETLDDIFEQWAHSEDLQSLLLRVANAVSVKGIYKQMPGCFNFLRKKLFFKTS
log2 fold change [1]: 0.103 | log2 fold change [2]: -0.091 | log2 fold change [3]: 0.032 | log2 fold change [4]: 0.021 | log2 fold change (Nexturastat A): 0.045 | log2 fold change (vemurafenib): 0.107 | log2 fold change [5]: 0.111 | log2 fold change [6]: -0.083 | log2 fold change (volasertib): -0.629 (active) | log2 fold change [7]: 0.008 | log2 fold change (epoxomicin): 0.054 | log2 fold change [8]: 0.035 | log2 fold change [9]: 0.048 | log2 fold change [10]: 0.001 | log2 fold change [11]: -0.188

COG2 (UniProt Q14746)
Chain of UniProt Q14746 (Q14746 whole entry, looked up): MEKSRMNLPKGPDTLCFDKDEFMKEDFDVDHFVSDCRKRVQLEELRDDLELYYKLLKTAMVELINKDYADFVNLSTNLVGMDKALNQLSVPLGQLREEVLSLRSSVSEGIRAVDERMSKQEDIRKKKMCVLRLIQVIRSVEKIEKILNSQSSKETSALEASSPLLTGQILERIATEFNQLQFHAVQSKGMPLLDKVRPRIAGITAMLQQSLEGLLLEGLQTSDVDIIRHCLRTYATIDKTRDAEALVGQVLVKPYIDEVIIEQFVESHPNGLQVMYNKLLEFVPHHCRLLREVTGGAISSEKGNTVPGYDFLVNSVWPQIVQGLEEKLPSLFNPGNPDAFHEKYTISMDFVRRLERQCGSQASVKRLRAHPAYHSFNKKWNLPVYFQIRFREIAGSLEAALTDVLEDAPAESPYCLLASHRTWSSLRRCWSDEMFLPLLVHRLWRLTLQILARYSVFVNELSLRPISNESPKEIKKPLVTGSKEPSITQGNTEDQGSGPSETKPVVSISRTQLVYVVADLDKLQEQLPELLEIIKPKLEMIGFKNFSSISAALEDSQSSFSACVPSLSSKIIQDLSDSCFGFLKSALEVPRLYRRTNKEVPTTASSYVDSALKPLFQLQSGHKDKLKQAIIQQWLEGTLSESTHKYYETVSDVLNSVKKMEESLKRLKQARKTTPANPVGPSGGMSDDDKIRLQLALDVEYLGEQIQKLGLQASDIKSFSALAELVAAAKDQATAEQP
log2 fold change [1]: -0.064 | log2 fold change [2]: 0 | log2 fold change [4]: 0.096 | log2 fold change (Nexturastat A): 0.432 | log2 fold change [12]: -0.59 | log2 fold change (givinostat): 0.048 | log2 fold change [6]: -0.173 | log2 fold change [7]: -0.357 | log2 fold change (epoxomicin): 0.008 | log2 fold change [13]: 0.076 | log2 fold change [10]: 0.302

CCNT2 (UniProt O60583)
Chain of UniProt O60583 (O60583 whole entry, looked up): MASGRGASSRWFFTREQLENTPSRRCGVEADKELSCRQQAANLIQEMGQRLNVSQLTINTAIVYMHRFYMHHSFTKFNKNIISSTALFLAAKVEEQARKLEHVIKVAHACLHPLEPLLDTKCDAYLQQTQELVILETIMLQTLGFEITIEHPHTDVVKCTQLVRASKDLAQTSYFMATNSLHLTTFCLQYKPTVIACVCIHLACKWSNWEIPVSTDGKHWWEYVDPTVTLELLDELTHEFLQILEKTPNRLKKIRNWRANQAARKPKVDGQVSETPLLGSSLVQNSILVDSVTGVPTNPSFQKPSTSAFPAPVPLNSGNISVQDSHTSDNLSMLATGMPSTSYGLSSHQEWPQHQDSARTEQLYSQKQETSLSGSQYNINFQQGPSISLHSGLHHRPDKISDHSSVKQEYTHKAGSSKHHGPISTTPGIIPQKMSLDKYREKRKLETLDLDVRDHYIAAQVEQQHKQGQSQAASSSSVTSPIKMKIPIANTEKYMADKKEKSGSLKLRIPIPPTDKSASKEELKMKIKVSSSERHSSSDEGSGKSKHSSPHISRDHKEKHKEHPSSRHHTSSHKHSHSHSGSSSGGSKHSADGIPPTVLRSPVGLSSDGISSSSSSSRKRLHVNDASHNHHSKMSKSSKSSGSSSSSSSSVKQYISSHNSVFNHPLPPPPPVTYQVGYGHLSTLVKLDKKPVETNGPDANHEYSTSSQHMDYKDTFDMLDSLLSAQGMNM
log2 fold change [1]: 0.092 | log2 fold change [2]: 0.042 | log2 fold change [3]: -0.057 | log2 fold change (Nexturastat A): 0.348 | log2 fold change [5]: -0.031 | log2 fold change [12]: 0.211 | log2 fold change [6]: 0.035 | log2 fold change (volasertib): -0.096 | log2 fold change [7]: 0.056 | log2 fold change (epoxomicin): 0.004 | log2 fold change [8]: -0.084 | log2 fold change [10]: 0.023 | log2 fold change [11]: -0.101

CHST10 (UniProt O43529)
Chain of UniProt O43529 (O43529 whole entry, looked up): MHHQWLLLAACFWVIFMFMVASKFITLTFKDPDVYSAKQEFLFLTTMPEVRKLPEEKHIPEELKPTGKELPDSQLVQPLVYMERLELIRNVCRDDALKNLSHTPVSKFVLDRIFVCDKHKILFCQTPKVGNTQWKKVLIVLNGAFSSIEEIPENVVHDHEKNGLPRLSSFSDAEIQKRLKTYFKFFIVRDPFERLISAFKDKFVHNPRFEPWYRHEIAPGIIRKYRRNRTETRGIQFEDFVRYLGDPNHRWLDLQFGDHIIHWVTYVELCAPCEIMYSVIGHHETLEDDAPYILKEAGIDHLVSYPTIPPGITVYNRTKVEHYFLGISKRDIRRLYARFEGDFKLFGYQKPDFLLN
log2 fold change [1]: 0.067 | log2 fold change [2]: -0.096 | log2 fold change [3]: -0.092 | log2 fold change [4]: -0.052 | log2 fold change (Nexturastat A): 0.05 | log2 fold change [5]: -0.015 | log2 fold change [12]: -0.097 | log2 fold change (givinostat): 0.069 | log2 fold change (barasertib): -0.025 | log2 fold change (volasertib): -0.146 | log2 fold change [7]: 0.002 | log2 fold change (epoxomicin): -0.019 | log2 fold change [13]: -0.043 | log2 fold change [8]: -0.021 | log2 fold change (rosiglitazone): 0.081 | log2 fold change [11]: -0.108

CCDC167 (UniProt Q9P0B6)
Chain of UniProt Q9P0B6 (Q9P0B6 whole entry, looked up): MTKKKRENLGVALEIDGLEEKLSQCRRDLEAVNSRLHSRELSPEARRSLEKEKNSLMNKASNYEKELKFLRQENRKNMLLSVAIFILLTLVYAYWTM
log2 fold change [1]: 0.064 | log2 fold change [2]: -0.039 | log2 fold change [3]: -0.007 | log2 fold change [4]: -0.042 | log2 fold change (Nexturastat A): 0.022 | log2 fold change [5]: -0.034 | log2 fold change [12]: 0.022 | log2 fold change (givinostat): 0.048 | log2 fold change (barasertib): -0.003 | log2 fold change [6]: 0.069 | log2 fold change (volasertib): -0.12 | log2 fold change [7]: -0.029 | log2 fold change (epoxomicin): 0.019 | log2 fold change [13]: -0.011 | log2 fold change [8]: 0.13 | log2 fold change (rosiglitazone): -0.084 | log2 fold change [10]: -0.095 | log2 fold change [11]: 0.033

CRYM-AS1 (UniProt A6NIL9)
log2 fold change [1]: 0.239 | log2 fold change [2]: -0.066 | log2 fold change [4]: -0.224 | log2 fold change (Nexturastat A): 0.332 | log2 fold change (vemurafenib): 0.161 | log2 fold change [12]: -0.049 | log2 fold change (givinostat): 0.189 | log2 fold change (barasertib): -0.036 | log2 fold change [6]: -0.04 | log2 fold change [7]: 0.233 | log2 fold change (epoxomicin): -0.107 | log2 fold change [13]: 0.104 | log2 fold change [8]: -0.029 | log2 fold change [9]: 0.089 | log2 fold change (rosiglitazone): -0.068 | log2 fold change [10]: 0.04 | log2 fold change [11]: -0.714 (active)

CFAP36 isoform 2 (UniProt Q96G28)
Chain of UniProt Q96G28 (Q96G28 whole entry, looked up): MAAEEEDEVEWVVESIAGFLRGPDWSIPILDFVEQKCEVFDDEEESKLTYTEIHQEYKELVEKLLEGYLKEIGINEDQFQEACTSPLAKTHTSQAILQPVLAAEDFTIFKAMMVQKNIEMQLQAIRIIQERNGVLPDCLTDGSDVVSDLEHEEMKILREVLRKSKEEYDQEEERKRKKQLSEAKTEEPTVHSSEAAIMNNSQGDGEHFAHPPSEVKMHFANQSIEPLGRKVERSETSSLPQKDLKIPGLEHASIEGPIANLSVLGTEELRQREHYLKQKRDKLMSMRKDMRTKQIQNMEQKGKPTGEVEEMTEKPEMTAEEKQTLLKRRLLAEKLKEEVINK
log2 fold change [1]: 0.005 | log2 fold change [2]: 0.024 | log2 fold change [3]: 0.054 | log2 fold change [4]: 0.066 | log2 fold change (Nexturastat A): 0.023 | log2 fold change (vemurafenib): -0.041 | log2 fold change [5]: 0.012 | log2 fold change [12]: -0.061 | log2 fold change (givinostat): -0.003 | log2 fold change (barasertib): 0.03 | log2 fold change [6]: -0.159 | log2 fold change (volasertib): -0.433 (active) | log2 fold change (epoxomicin): -0.017 | log2 fold change [13]: 0.077 | log2 fold change [8]: 0.048 | log2 fold change [9]: 0.005 | log2 fold change (rosiglitazone): 0.06 | log2 fold change [10]: 0.051 | log2 fold change [11]: -0.049

CENPE (UniProt Q02224)
log2 fold change [1]: -0.018 | log2 fold change [2]: 0.063 | log2 fold change [3]: 0.022 | log2 fold change [4]: -0.096 | log2 fold change (vemurafenib): 0.047 | log2 fold change [5]: -0.108 | log2 fold change (givinostat): 0.285 | log2 fold change (barasertib): -0.1 | log2 fold change (volasertib): 0.137 | log2 fold change [13]: -0.079 | log2 fold change [8]: -0.039 | log2 fold change [9]: -0.061 | log2 fold change (rosiglitazone): 0.03 | log2 fold change [10]: -0.255 | log2 fold change [11]: 0.192

CCM2 isoform 2 (UniProt Q9BSQ5)
Chain of UniProt Q9BSQ5 (Q9BSQ5 whole entry, looked up): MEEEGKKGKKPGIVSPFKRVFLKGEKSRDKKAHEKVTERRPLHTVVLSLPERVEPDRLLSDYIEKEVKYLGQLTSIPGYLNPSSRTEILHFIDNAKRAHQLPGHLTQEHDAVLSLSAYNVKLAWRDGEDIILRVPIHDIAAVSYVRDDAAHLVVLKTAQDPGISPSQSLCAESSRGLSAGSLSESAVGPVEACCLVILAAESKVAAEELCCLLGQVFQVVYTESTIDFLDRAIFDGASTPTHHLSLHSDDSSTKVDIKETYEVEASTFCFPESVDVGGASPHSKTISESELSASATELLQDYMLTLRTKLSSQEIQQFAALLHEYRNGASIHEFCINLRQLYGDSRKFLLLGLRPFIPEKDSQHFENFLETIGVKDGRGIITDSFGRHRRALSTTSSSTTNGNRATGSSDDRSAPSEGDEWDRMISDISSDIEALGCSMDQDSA
log2 fold change [1]: -0.072 | log2 fold change [2]: -0.068 | log2 fold change [3]: -0.124 | log2 fold change [4]: -0.002 | log2 fold change (Nexturastat A): 0.102 | log2 fold change (vemurafenib): 0.008 | log2 fold change [5]: 0.009 | log2 fold change [12]: 0.052 | log2 fold change (givinostat): -0.003 | log2 fold change (barasertib): -0.061 | log2 fold change [6]: -0.207 | log2 fold change (volasertib): -0.412 (active) | log2 fold change (epoxomicin): 0.102 | log2 fold change [13]: -0.047 | log2 fold change [8]: -0.017 | log2 fold change [9]: -0.01 | log2 fold change (rosiglitazone): 0.032 | log2 fold change [10]: -0.012 | log2 fold change [11]: -0.233
